Assay outcomes from PubChem BioAssay.
This is a sample that favours compounds with a hit; in the whole collection about 0.4% have one here.
GAA inh: alpha-glucosidase (human) inhibition | purified human GAA, 4-MU-alpha-glucoside fluorescence | Potency, µM (titrated, usually from 76.9 µM), for the others: top-dose activity change, negative = inhibition, actives largely listed as inhibitors | 200,000 tested, 0.005% active | AID 1466;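 further: potency means the concentration at half of the fitted maximal effect; plate controls were uninhibited enzyme wells for no effect and no-enzyme background for full effect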
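Human alpha-glucosidase, 4 nM, pre-mixed with test compounds before 400 uM 4-methylumbelliferyl substrate; 20 min room temperature at pH 5.0. Fluorescence read after pH 10 stop; AC50 values from Hill-equation fits.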
GAA glycogen: inhibitors or activators of human alpha-glucosidase glycogen cleavage; recombinant GAA, glycogen substrate, Amplex Red glucose oxidase fluorescence; Potency, µM (highest dose often 76.4 µM), without a hit: at the top dose activity change, negative = inhibition, most hits filed as inhibitors; 300,000 tested, 0.38% active;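 further: potency means the concentration at half of the fitted maximal effect; 0% = full enzyme reaction and -100% = no-enzyme basal signal; the screen sought inhibitors and activators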
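Recombinant enzyme (4 nM final) with compounds titrated up to 77 uM and bovine liver glycogen (30 ug) in citrate pH 5.0, 0.01% Tween-20, 37 C 40 min. Released glucose detected by Amplex Red/glucose oxidase (Ex 573/Em 610); AC50 from Hill fits.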
GLA spleen mod: inhibitors or activators of human alpha-galactosidase in spleen homogenate | P06280 | human spleen homogenate, 4MU-alpha-Gal fluorescence, 40 min | Potency, µM (titrated, usually from 80 µM), without a hit: at the top dose activity change, negative = inhibition, usual class: inhibitors | 240,000 tested, 0.008% active | AID 2107;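 further: potency means the concentration at half of the fitted maximal effect; 0% = enzyme with vehicle and -100% = no enzyme basal signal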
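Inhibition or activation of alpha-galactosidase in human spleen homogenate is scored by 4-MU fluorescence after 40 min at 37C, pH 5.0, with 1 mM substrate. AC50s come from concentration-response fitted to the Hill equation.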
aGlu spleen mod: inhibitors or activators of human alpha-glucosidase in spleen homogenate; P10253; 240,000 tested, 0.006% active; human spleen homogenate, 4-MU-alpha-glucoside fluorescence; Potency, µM (series often up to 79.9 µM), inactives show top-dose activity change, negative = inhibition, hits mostly inhibitors;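 further: potency means the concentration at half of the fitted maximal effect; 0% = enzyme with vehicle and -100% = no enzyme basal signal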
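AC50 values come from Hill-equation fits of concentration-response data, normalized to no-enzyme and full-activity controls. Enzyme source: 1 ug human spleen homogenate; 1 mM fluorogenic 4-MU glucoside, pH 5.0 citrate buffer, 37 C, 40 min.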
GLA inh pH 4.5: alpha-galactosidase A (human) inhibition, pH 4.5 | purified enzyme, 4-MU-alpha-Gal fluorescence, pH 4.5 | activity change, negative = inhibition, % at 105 µM | 230,000 tested, under 10 active;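 further: 0% = full activity with enzyme and -100% = basal without enzyme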
Target sequence (P06280 whole entry, looked up): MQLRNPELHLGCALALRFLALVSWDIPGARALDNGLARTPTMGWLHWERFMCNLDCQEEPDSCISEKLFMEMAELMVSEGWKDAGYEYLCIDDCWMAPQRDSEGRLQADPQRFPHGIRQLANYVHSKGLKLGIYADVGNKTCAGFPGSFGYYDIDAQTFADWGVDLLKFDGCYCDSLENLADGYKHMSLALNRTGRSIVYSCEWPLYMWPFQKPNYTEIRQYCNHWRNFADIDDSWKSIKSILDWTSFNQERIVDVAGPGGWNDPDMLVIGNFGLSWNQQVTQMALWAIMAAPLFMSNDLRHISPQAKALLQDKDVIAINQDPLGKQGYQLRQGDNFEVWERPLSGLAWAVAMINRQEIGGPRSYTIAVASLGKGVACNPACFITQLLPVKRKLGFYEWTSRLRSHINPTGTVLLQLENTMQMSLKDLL
* = called active by the depositor; u = inconclusive; x = no result given; [ ] = dose if it differs, or a comment. The call rests on the fitted dose curve; in most records, active means well fitted curve in the direction sought with a large enough effect; inconclusive means small, poorly fitted or top-dose-only effect, or another doubt; inactive means no such curve, though single readings can be large; an effect the other way counts as inactive or inconclusive.

SMILES	GAA inh	GAA glycogen	GLA spleen mod	aGlu spleen mod	GLA inh pH 4.5
COC(=O)C1=C(C(=O)OC)[C@@H]2N(Cc3ccccc3)c3ccccc3[C@@]23C[C@@H](C(=O)OC)N(S(=O)(=O)c2ccc(OC)cc2)C3=N1	x	x	3%[17.5 µM]	2%[17.4 µM]	-10
CCc1nnc(N/N=C/c2ccc(N3CCC(C)CC3)c([N+](=O)[O-])c2)n1N	2%	u	-6%	-15%	-7
O=C1CC(Nc2ccc(N3CCOCC3)cc2)C(=O)N1c1cccc(C(F)(F)F)c1 (stereo not given)	-2%	25µM*	4%	-1%	2
COc1ccc(C(=O)C2CCCN(C3Cc4ccccc4C3)C2)cc1OC (stereo not given)	u	16µM*	14%	-1%	2
Cc1cccc(-c2[nH]c(C(C)(C)C)nc2-c2ccc3c(c2)OCO3)n1	x	x	8%	5%	x
CN1c2ccccc2C(C)(C)C12C=Cc1cc(O)ccc1O2 (stereo not given)	0%	12µM*	5%	-11%	-20
CN(C)c1ccc(N2C(=O)CC(Nc3ccc(N4CCOCC4)cc3)C2=O)cc1 (stereo not given)	0%	u	-4%	-2%	-10
O=C(CSc1nc2ccccc2n1CCc1ccccc1)c1ccc(O)c(O)c1	-4%	4µM*	-7%	-16%	-3
COc1ccc(C)cc1NC(=O)C1CCN(S(C)(=O)=O)CC1	x	35µM*	x	x	x
CCOc1cc(C2C3=C(CCCC3=O)N(C)C3=C2C(=O)CCC3)cc(Cl)c1O	-4%	u	-1%	0%	2
O=C(NNC(=S)NC1CCCCC1)c1cccs1	-2%	u	12%	-8%	9
Cc1ccccc1NC(=S)C1=C(O)c2sccc2N(C)S1(=O)=O	u	-5%	4%	1%	-4
CCOC(=O)c1cc2c(C)n(-c3ccc(C)cc3)c(C)c2ccc1=O	-5%	-4%	-1%	-5%	2
COc1ccc(C(=O)COc2ccccc2C#N)cc1	x	2%	-2%	0%	-7
Cc1cc(NS(=O)(=O)c2ccccc2)c(C)c(Cl)c1O	-1%	45µM*	0%	8%	0
CCOC(=O)C1CCc2sc(N)c(C#N)c21 (stereo not given)	-13%	5µM*	3%	6%	-1
CCOc1cc(/C=N/Nc2nn3cnnc3c3ccccc23)ccc1O	x	u	-1%	-1%	-4
c1cncc(CNc2ccc3c(c2)OCO3)c1	-4%	18µM*	4%	-2%	7
CCOC(=O)c1[nH]c2ccc(OC)cc2c1NC(=S)N1CCN(c2ccccc2OC)CC1	3%	4µM*	8%	-7%	7
COCCn1c(NC(=S)NC(=O)C2CC2)cc(=O)[nH]c1=O	6%	31µM*	4%	7%	10
CN(c1ccccc1)S(=O)(=O)c1ccc(Cl)c(C(=O)OCC(=O)NC2CCS(=O)(=O)C2)c1 (stereo not given)	1%	9%	2%	3%	5
COc1ccc(NC2CC(=O)NC2=O)cc1 (stereo not given)	-4%	11µM*	1%	-1%	14
CCn1nc(C)cc1Nc1ccccc1	-11%	14µM*	3%	-5%	-8
Oc1ccc(Nc2nc(NCC3CCCO3)c3ccccc3n2)cc1 (stereo not given)	-3%	u	6%	1%	-2
Cc1ccc(Nc2nc(=O)c3cccnc3s2)cc1	2%	-7%	6%	3%	3
SMILES	GAA inh	GAA glycogen	GLA spleen mod	aGlu spleen mod	GLA inh pH 4.5
COc1cccc(-n2sc3c(c2=S)-c2cc(OC)ccc2NC3(C)C)c1	-8%	40µM*	-6%	-6%	-7
Brc1ccc(-c2nc3ncccn3c2NC2CCCCC2)o1	-8%	25µM*	4%	5%	7
Fc1ccccc1Nc1n[nH]c(=S)s1	7%	16µM*	-3%	6%	2
N#C/C(=C\c1cc(O)c(O)c(O)c1)C(N)=O	x	5µM*	-30%	u	-11
O=C(NC1=NCCS1)C1Cc2ccccc2CN1C(=O)c1ccccc1 (stereo not given)	-10%	4µM*	11%	-1%	-4
O=c1cc2c(=O)oc3cc(O)c(O)oc3c2c(O)c1O	-3%	8.9µM*	4%	4%	-2
Nc1ccc2nc(-c3ccc(Cl)cc3)[nH]c2c1	u	0%	16%	5%	4
Cc1ccc(O)c(NC(=O)c2ccco2)c1	-2%	u	11%	-1%	-9
Cc1ccc(S(=O)(=O)Nc2cc(C)c(O)cc2C)cc1	4%	3.5µM*	5%	3%	3
CCC(Oc1ccc(C)cc1)C(=O)Nc1ccc(S(=O)(=O)Nc2nccs2)cc1 (stereo not given)	x	6%	x	x	x
O=c1cc(-c2ccccc2Cl)oc2cc(O)cc(O)c12	-10%	7%	3%	-15%	7
Cc1ccccc1-c1ccc(C=Nc2c(C)n(C)n(-c3ccccc3)c2=O)o1	-11%	16µM*	3%	4%	-3
CCOC(=O)Nc1c(C(=O)OC)[nH]c2cc(OC)ccc12	10%	2%	-10%	-8%	0
Cc1cc(O)ccc1N=Cc1c(C(F)(F)F)[nH][nH]c1=O	-11%	22µM*	-2%	3%	3
Cc1cc(O)c(NC(=O)c2ccco2)cc1C	-5%	11µM*	-6%	-15%	-3
CCCCN(CC)Cc1c(C)[nH]c2c(ccc3ccccc32)c1=O	x	-3%	x	x	x
COc1ccc(-c2nc3cc(C)ccn3c2NCc2ccc3c(c2)OCO3)cc1	u	u	0%	-4%	3
Cc1ccc(CSCC(=O)N/N=C/c2ccc(OCC(=O)Nc3ccc(C)cc3)cc2)cc1	2%	-1%	1%	-4%	-6
COc1ccc(NC(=O)NS(=O)(=O)c2ccc(C)cc2)c(OC)c1	0%	25µM*	5%	10%	5
Cc1ccc(-n2nc(C)c3c2OC(N)=C(C#N)C3c2ccoc2)cc1 (stereo not given)	-4%	22µM*	4%	-3%	9
CCOc1ccc(NC(=O)Nc2ccccc2SC)cc1	u	-11%	12%	-9%	-11
O=C1NC(=O)/C(=C/c2cccc3ccccc23)S1	x	2%[76.3 µM]	x	x	x
COc1cccc(-c2nccc(NCCc3c[nH]c4ccc(OC)cc34)n2)c1	x	x	u	-6%	x
COc1ccc(/C=N/c2oc(-c3ccccc3)cc2C#N)cc1OC	3%	25µM*	9%	1%	8
Cc1cc(Nc2cccc(C(F)(F)F)c2)nc2ccc(NC(=O)c3cccc(Cl)c3)cc12	x	0%[76.3 µM]	x	x	x
CC(=O)Nc1cc(OC(C)=O)c2nonc2c1OC(C)=O	-5%	16µM*	-10%	-7%	2
O=C(COc1ccc(Br)cc1CNCCc1ccccc1)NCc1ccccc1	-8%	8%	0%	3%	-11
CCOC(=O)c1[nH]c2ccc(OC)cc2c1NC(=S)N1CCN(C(=O)OCC)CC1	1%	u	-1%	-4%	2[21.1 µM]
O=c1cc(-c2ccc(C3CCCCC3)cc2)[nH][nH]1	-3%	16µM*	14%	9%	0
